# In the supplement of paper PMC6555819:
# System: PXR homodimer (NR concentration 270 nM)
# Assay: PBM binding z-score (relative to random genomic background probes); higher = stronger binding; sequences stand for … in GC…GCGATTGACAGCGTAGAATGAAGG
# Method in brief: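 Custom Agilent 4×180K protein-binding microarrays carried double-stranded probes, each with a 34-nt variable region. These regions held direct-repeat seeds, single-nucleotide variants, half-site ablations and random human genomic background sequences. Ligand-free nuclear receptor dimers were incubated on the arrays for 1 h, antibodies against each partner (one per run) detected binding, and scanned fluorescence was regression-normalized. Binding z-scores take the random background probes as reference.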
row,Sequence,PBM binding z-score
1,TATACAGGGTCAAAGGCCACAGTACGAATGTCGA,0.619
2,GATACAGGGTCAGCTAGAGCCCAGAGTATGGAAA,-0.197
3,TATACAGGGACAAAGGCCAGAGTACGAATGTCGA,0.479
4,TCGAGTAGGTTAGGGGCATTGAGAATGGCGTCGA,0.233
5,CCTCGGAGGACAGAAGGTCAGAGCTGTCCGCTTT,-0.13
6,CGTCCAAGGTCATAGGAGGTCCGTGAAGACAGAT,1.26
7,AGTCAAAGTCCACTAGGTAACGTAAGATTCAGCT,0.0413
8,CCTTACGGGTCACGAGGTTATAGAACGACGAGCG,0.292
9,TGAATGAGGTTATAAGAACAGGGAACGTTGCAAA,-0.0582
10,CGAACTACGTCATTGACAGGACAGTGAATAGTAA,0.0481
11,ATACCAAGGTGATCGTGAGGTGGTTGATACTAAC,0.167
12,TCTAGTTGCTCACGGAGGTCACACACGACGGGTA,0.832
13,CCTCGGGGGACAACAGGAGGTCAGAGCTGCCAGA,0.253
14,CTCGAAAGGTCGGTTGAGGTGAGTATTCGGATAA,-0.0873
15,TAGCCTAGGTCATATCGGGCCAGTATACGCTATA,0.0831
16,AGAACGAGGGCACGCTGAGTTGTTAGCAGAGTAG,-0.39
17,ACAGACTGGTGATGAAGGTAACTCAGGCTATCAT,-0.0629
18,CTCGAAAGGTCGTGCTCAGGTGAGTCTACCAAAC,0.183
19,AGAACGAGGGCACGCTGAGTTGACAGCAGAGTAG,-0.0837
20,ACTAGCAAGCCAAGTTTGGGTCACTCAAACAAAG,-0.636

row,Sequence,PBM binding z-score
1,CCTTACGGCTCAAGGTTATAGCACGGGTGGTACG,0.404
2,CCTATTAGTTGACCATAAGGGCTACCGAAGCTCG,0.632
3,CGAACTAGGTCAAGGAAAGTGAATCTCCGCACGC,-0.499
4,TGTCAAAGTTCAAAGGTAACGTAAGTATCCACAC,3.43
5,GCTGCTAGGTCAACTGATGGTCAGCCAAAGCTCG,-0.698
6,CATGCAGGGTCAGCTAGGCCAGAGTAGGGACGGC,-0.234
7,TCATGTAGATCAACAGGAGGTTAAGAAAGATCGA,-0.17
8,TTACCAAGGAGAAAGGTCGTTGATGCACGCCTTG,-0.00641
9,AGTTAAAGTTCATCTAGGTAACGTAAGATATGCT,6.53
10,CGAACTAGGTCATTGACAGGCCAGTGAATAGTAA,-0.173
11,GCTGCTAGGTCAACTGATGGTCAGGTAAAGCTCG,-0.677
12,TCTAGCAGGCCAGAGGGTCACACAAGAGGTACGG,-0.42
13,ATATGTCGGTTAGCTGGGGTCATTCAGACTAGGC,3.48
14,TCATATAGGTAATTCAGGTGAAAGTCGGCATCTA,0.443
15,CCTCGAAGGACAGAAGGTCAGAGCTGTCCGCTTT,-0.321
16,TGAATGATGTTAAAGATCAGGGAACGTGGCGTCG,0.0908
17,TCCTATAGGTAATACAGGTGAAAGTCGGCATCTA,-0.159
18,ACTAGCAGGCCAAGTTGGGGTCACTCAAACAAAG,1.2
19,CGTCCAAGGTCATAGGAGGGCAGTGAAGACAGAT,1.56
20,ATCTAAAGGTCGACGAGGTGAGTATACACCGTTT,0.284
